Screening results deposited in PubChem by National Center for Advancing Translational Sciences (NCATS).
Most compounds without a hit are left out; they make up all but 10% or so of the library.
NIH3T3 tox: kills NIH 3T3 cells | NIH 3T3 viability, CellTiter-Glo ATP luminescence, 48-72 h | hit rate 4.3% among 94,000 | Potency, µM (highest dose often 96.7 µM), most hits filed as inhibitors; further: nearly all actives have a fitted effect of over 55% in size
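Cytotoxicity is measured as loss of cellular ATP: NIH 3T3 cells (400/well) are exposed to compound for 48 or 72 hr at 37 °C, then CellTiter-Glo luminescence is imaged after 10 min at room temperature.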
FLuc inh-1: inhibitors of firefly (Photinus pyralis) luciferase | P08659 | purified P. pyralis luciferase, luminescence, biochemical | Potency, µM (top dose mostly 115 µM), most hits filed as inhibitors | hit rate 2.5% among 76,000; further: nearly all actives have a fitted effect of over 65% in size
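Purified 10nM P. pyralis luciferase with 10uM D-luciferin and 10uM ATP in 50mM Tris acetate pH 7.5, 10mM Mg acetate, 0.01% Tween-20, 0.05% BSA. qHTS titration; luminescence read by CCD imager.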
HEK cytotox: cytotoxic compounds in HEK 293 cells | HEK 293 viability, ATP luminescence (CellTiter-Glo), 48-72 h | Potency, µM (highest dose often 115 µM), hits mostly inhibitors | hit rate 6.6% among 94,000 | AID 1345083; further: nearly all actives have a fitted effect of over 60% in size
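Read-out: CellTiter-Glo ATP luminescence. Cells: HEK 293, 250 cells/well. Exposure: 48 or 72 hr, 37 degree Celsius.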
GPT2 inhibitor: GPT2 alanine aminotransferase inhibition; AID 1671188; hit rate 0.25% among 100,000; Recombinant GPT2, coupled pyruvate oxidase/HRP Amplex Red fluorescence; Potency, µM (top dose mostly 57.7 µM), actives largely listed as inhibitors; Q8TD30; further: nearly all actives have a fitted effect of over 60% in size
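Fluorescence of coupled pyruvate oxidase/HRP/Amplex Red system (50uM Amplex, 30 min, dark) reports pyruvate formed by GPT2. Enzyme reaction: 10ng/uL GPT2, 2mM L-alanine, 250uM a-KG, 30 min room temperature, pH 7.5; 50uM AOA control.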
NPR1 antag: blocks ANP-stimulated signaling of human Npr1 receptor | P16066 | HEK293 hNpr1 GloSensor cGMP, ANP-stimulated luminescence | Potency, µM (top dose mostly 46.3 µM), usual class: inhibitors | hit rate 1.6% among 76,000 | AID 1347048; calls by dose curve; further: nearly all actives have a fitted effect of over 60% in size
Target sequence (P16066 whole entry, looked up): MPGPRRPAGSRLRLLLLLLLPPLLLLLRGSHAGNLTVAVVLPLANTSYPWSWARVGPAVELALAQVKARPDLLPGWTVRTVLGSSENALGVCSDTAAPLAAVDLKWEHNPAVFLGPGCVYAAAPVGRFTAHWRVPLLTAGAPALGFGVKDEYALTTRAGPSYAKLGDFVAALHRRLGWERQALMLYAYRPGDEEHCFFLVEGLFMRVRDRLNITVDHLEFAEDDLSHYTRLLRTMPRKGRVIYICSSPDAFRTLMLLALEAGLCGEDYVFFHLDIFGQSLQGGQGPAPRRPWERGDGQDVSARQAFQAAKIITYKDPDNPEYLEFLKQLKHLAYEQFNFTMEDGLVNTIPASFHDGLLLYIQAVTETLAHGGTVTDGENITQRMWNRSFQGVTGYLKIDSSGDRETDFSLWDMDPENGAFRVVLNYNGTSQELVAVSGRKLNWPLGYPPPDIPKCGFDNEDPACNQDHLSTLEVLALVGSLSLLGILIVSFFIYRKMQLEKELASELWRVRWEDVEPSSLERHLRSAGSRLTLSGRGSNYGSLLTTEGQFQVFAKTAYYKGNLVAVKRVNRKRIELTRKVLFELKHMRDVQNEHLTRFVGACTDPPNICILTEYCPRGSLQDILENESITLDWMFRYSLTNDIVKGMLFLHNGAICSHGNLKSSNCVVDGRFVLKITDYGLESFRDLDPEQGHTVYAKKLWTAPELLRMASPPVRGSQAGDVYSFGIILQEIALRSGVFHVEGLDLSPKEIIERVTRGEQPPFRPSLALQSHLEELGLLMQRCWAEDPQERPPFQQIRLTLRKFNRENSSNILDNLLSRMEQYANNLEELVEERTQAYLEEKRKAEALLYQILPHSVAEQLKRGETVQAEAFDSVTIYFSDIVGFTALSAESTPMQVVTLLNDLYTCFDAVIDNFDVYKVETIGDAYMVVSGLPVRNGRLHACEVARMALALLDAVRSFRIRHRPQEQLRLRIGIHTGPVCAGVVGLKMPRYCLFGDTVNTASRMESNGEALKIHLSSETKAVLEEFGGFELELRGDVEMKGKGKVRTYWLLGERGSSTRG
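HEK293 cells stably expressing human Npr1 and cGMP GloSensor pGS-40F, loaded 2 h with 2% GloSensor reagent, given compound 30 min at room temperature. Luminescence read before and 20 min after 0.1 nM hNppA.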
FLuc SDR -ATP: stabilizes firefly luciferase without ATP; shares compounds with FLuc inh-1; Purified FLuc-C-HiBiT, Nano-Glo HiBiT luminescence, no ATP; Potency, µM (doses to about 32.7 µM), usual class: activators; hit rate 7.8% among 1,300; further: nearly all actives have a fitted effect of over 55% in size
FLuc SDR ATP: stabilizes firefly luciferase with ATP present; shares compounds with FLuc inh-1; purified FLuc-C-HiBiT + ATP, HiBiT complementation luminescence; Potency, µM (highest dose often 32.7 µM), most hits filed as activators; hit rate 8.7% among 1,300; AID 1963319;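 further: signal reports ligand binding via conformational change of the enzyme rather than luciferase catalysis; nearly all actives have a fitted effect of over 55% in size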
FLuc inh-2: firefly luciferase enzyme inhibition; shares compounds with FLuc inh-1; purified FLuc-C-HiBiT enzyme, luciferin luminescence; Potency, µM (doses to about 32.7 µM), actives largely listed as inhibitors; hit rate 42% among 1,300; AID 1963320; further: nearly all actives have a fitted effect of over 70% in size
Of the large screens only hits and unclear results are named; the others gave an inactive call (follow-up assays come after a bar, where shown). Unless noted, the call rests on the fitted dose curve; in most records, active means well fitted curve in the direction sought with a large enough effect; inconclusive means small, poorly fitted or top-dose-only effect, or another doubt; inactive means no such curve, though single readings can be large; an effect the other way counts as inactive or inconclusive.

COc1ccc(NC(=O)Nc2cccc(-c3ccc(N4CCOCC4)nn3)c2)cc1F	FLuc inh-1 0.4µM, HEK cytotox inconclusive, NPR1 antag 10µM | FLuc SDR -ATP inconclusive | FLuc SDR ATP inconclusive | FLuc inh-2 0.88µM
CSCC(=O)Nc1nc2c(s1)C[C@]1(C)CC[C@@H]3[C@H](OC(=O)[C@H]3C)[C@H]1[C@@H]2C	NIH3T3 tox 100µM, FLuc inh-1 0.89µM, HEK cytotox 35µM, NPR1 antag 7.1µM | FLuc SDR -ATP inconclusive | FLuc SDR ATP inconclusive | FLuc inh-2 4.5µM
COc1ccc(CN2Cc3[nH]nc(-c4ccccc4)c3CC2=O)cc1	NIH3T3 tox inconclusive
Cc1nn(CCC#N)c(C)c1[C@@H]1C=C[C@@H](NC(=O)Nc2ccccc2)C1	NIH3T3 tox inconclusive, FLuc inh-1 inconclusive
NCC(=O)N1Cc2ccccc2CC12CCCN(C(=O)c1ccccc1)C2 (stereo not given)	none (no result: FLuc inh-1, NPR1 antag)
O=C(O)COc1ccc(-c2nccc3c2C(=O)N(Cc2ccccc2)CC(COc2ccc4cccnc4c2)O3)cc1 (stereo not given)	NIH3T3 tox inconclusive, FLuc inh-1 inconclusive
O=C(CC(c1ccccc1)c1ccc2c(c1)OCO2)N1CCSCC1 (stereo not given)	HEK cytotox inconclusive, NPR1 antag inconclusive
Cc1ccc(C(=O)Nc2cccc(-c3ccc(N4CCN(C)CC4)nn3)c2)cc1C	NIH3T3 tox 25µM, FLuc inh-1 6.3µM, HEK cytotox inconclusive | FLuc SDR -ATP inconclusive | FLuc SDR ATP inconclusive | FLuc inh-2 3.9µM
COc1ccc(C(=O)N2CCC(Oc3nccnc3N(C)C)C2)c(OC)c1 (stereo not given)	FLuc inh-1 20µM, HEK cytotox inconclusive
CCN1C(=O)CCc2cc(NC(=O)c3ccc(OC(F)(F)F)cc3)ccc21	NIH3T3 tox 45µM, FLuc inh-1 14µM, HEK cytotox 50µM | FLuc SDR -ATP inactive | FLuc SDR ATP inactive | FLuc inh-2 inconclusive
CCc1nccc(-c2c(-c3ccccc3)ncn2CCN2CCCCC2CO)n1 (stereo not given)	none
COc1ccccc1OC(C)C(=O)Nc1cccc(-c2nc3ccccc3s2)c1 (stereo not given)	none (no result: NIH3T3 tox, FLuc inh-1, HEK cytotox, GPT2 inhibitor, NPR1 antag) | FLuc SDR -ATP inactive | FLuc SDR ATP inactive | FLuc inh-2 inconclusive
CCn1c(C2CCCN(C(=O)Nc3ccc4c(c3)OCCO4)C2)nn(C)c1=O (stereo not given)	FLuc inh-1 6.3µM | FLuc SDR -ATP inactive | FLuc SDR ATP inactive | FLuc inh-2 inconclusive
C/C=C/C=C/C(=O)OC1CC/C=C/C(O)C(O)C(CCC)OC1=O (stereo not given)	none (no result: NIH3T3 tox, FLuc inh-1, HEK cytotox, NPR1 antag)
Cc1nnc(SCc2ccccc2)c2cc3sccc3n12	none (no result: NIH3T3 tox, FLuc inh-1, HEK cytotox, GPT2 inhibitor, NPR1 antag) | FLuc SDR -ATP inactive | FLuc SDR ATP inactive | FLuc inh-2 inconclusive
Cc1ccc(NC(=O)c2ccc3c(c2)N(C)C2CCCN2C3=O)cc1C (stereo not given)	FLuc inh-1 13µM | FLuc SDR -ATP inactive | FLuc SDR ATP inconclusive | FLuc inh-2 inconclusive
Cc1cc(C)n(Cc2cc(C(=O)N3C[C@H]4CC[C@H]3C4)n[nH]2)n1	none
OC1(CN2CCCN(c3nc4ccccc4s3)CC2)CNCCOC1 (stereo not given)	NIH3T3 tox inconclusive, FLuc inh-1 13µM, HEK cytotox inconclusive | FLuc SDR -ATP inactive | FLuc SDR ATP inactive | FLuc inh-2 inactive
CCN(Cc1ccccc1)C(=O)CN1CCCc2nc(C3CC3)ncc2C1=O	HEK cytotox inconclusive
COc1ccc(C(CC(=O)NCCc2ccccc2)c2c[nH]c3ccccc23)cc1OC (stereo not given)	NIH3T3 tox inconclusive, HEK cytotox inconclusive
Cc1nnc2ccc(N3CCC(N[S+](=O)([O-])c4ccccc4)CC3)nn12	NIH3T3 tox 32µM, HEK cytotox 45µM (no result: FLuc inh-1, GPT2 inhibitor, NPR1 antag)
CNC(=O)N1c2ccccc2CC1c1nc(C(C)C)no1 (stereo not given)	none
c1csc(CN2Cc3[nH]cnc3C[C@H]2c2nc(-c3ccc4ccccc4c3)no2)c1	NIH3T3 tox inconclusive, HEK cytotox 50µM
C[C@@H]1C(=O)O[C@H]2[C@H]1CC[C@@]1(C)Cc3sc(NC(=O)COCC(=O)O)nc3[C@@H](C)[C@H]21	FLuc inh-1 13µM | FLuc SDR -ATP 4.5µM | FLuc SDR ATP inconclusive | FLuc inh-2 5.7µM
COc1ccc(-c2ccc3c(c2)C(=O)N2CC[C@H](NC(=O)c4cccc(F)c4)[C@H]2C(=O)N3)cc1	NIH3T3 tox inconclusive, FLuc inh-1 11µM, HEK cytotox inconclusive | FLuc SDR -ATP inactive | FLuc SDR ATP inactive | FLuc inh-2 inconclusive
COc1cccc(C(=O)NC2CCN(c3ccc4nnc(C)n4n3)CC2)c1	none (no result: FLuc inh-1, GPT2 inhibitor, NPR1 antag)
COc1ccc(-c2ccc3ncc(Nc4cc(F)cc(N5CCOCC5)c4)n3n2)cc1OC	NIH3T3 tox 18µM, FLuc inh-1 8.9µM, HEK cytotox inconclusive, GPT2 inhibitor inconclusive | FLuc SDR -ATP inactive | FLuc SDR ATP inactive | FLuc inh-2 inconclusive
